“And” between values parts separate entries of the source, which are not always exact repeats. Equal values may be shown once. Records with an inconclusive call do not appear. A call without a number means that no potency is given here. A structure can be active in one record and inactive in another. The source made the active and inactive calls. Unless noted, the call rests on the fitted dose curve; in most records, active means well fitted curve in the direction sought with a large enough effect in the repeat runs; inconclusive means weak or mixed curves; inactive means no such curve, though single readings can be large; an effect the other way counts as inactive or inconclusive.
Columns and labels:
[1] = qHTS assay to identify small molecule agonists of the estrogen receptor alpha (ER-alpha) signaling pathway in the presence of an antagonist - cell viability counter screen (AID 1259386);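 further: cells exposed to compounds for 22 h at 37 °C before the viability read; nearly all actives have a fitted effect of over 30% in size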; further: potency means the concentration at half of the fitted maximal effect
How it was run: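 Steps: 5-day stripped-FBS culture; seed and incubate 24hr; add ICI-182,780 (10.0nM final); pin 15-point compound titration; incubate 22hr at 37C; add CellTiter-Fluor at 21hr; read fluorescence.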

[2] = target: Progesterone receptor (Homo sapiens) (UniProt P06401); test: qHTS assay to identify small molecule agonists of the progesterone receptor (PR) signaling pathway (AID 1346784; calls by dose curve; further: nearly all actives have a fitted effect of over 30% in size)
How it was run: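 HEK 293T PR-UAS-bla reporter cells, 2% charcoal-stripped FBS; 6 hr settle at 37C/5% CO2, compound (DMSO) 16 hr, LiveBLAzer B/G FRET substrate 2 hr RT, fluorescence intensity read.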

[3] = qHTS assay to identify small molecule antagonists of the TGF-beta/Smad signaling pathway - cell viability counter screen (AID 1346824); further: nearly all actives have a fitted effect of over 50% in size; further: potency means the concentration at half of the fitted maximal effect
How it was run: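 SBE-bla HEK 293T cells, incubated overnight, then compound plus 0.25 ng/mL TGF-beta1 (stock added) for 5 hr at 37 C. Viability was read in the same wells by CellTiter-Glo luminescence after 30 min at room temperature.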

[4] = qHTS assay to identify small molecule agonists of the TGF-beta/Smad signaling pathway - cell viability counter screen (AID 1346829); further: nearly all actives have a fitted effect of over 45% in size; further: potency means the concentration at half of the fitted maximal effect
How it was run: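 After overnight seating at 37 C and 5% CO2, reporter cells got compounds for 5 hr and FRET substrate for 2 hr; cell viability then came from CellTiter-Glo luminescence.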

[5] = qHTS assay to identify small molecule agonists of the TGF-beta/Smad signaling pathway (AID 1346859; active means well fitted activation curve with a large enough effect in the signal ratio in the repeat runs, not every such curve was filed as active; the % refers to the signal ratio; further: series mostly up to about 77 µM)
How it was run: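 Read-out: fluorescence at 460 and 530 nm (405 nm excitation) after a 2 hr room-temperature incubation with beta-lactamase FRET substrate. SBE-bla HEK 293T cells had been treated with test compounds for 5 hr at 37 C.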

[6] = Human pregnane X receptor (PXR) small molecule agonists, qHTS cell viability counter screen (AID 1346977); further: nearly all actives have a fitted effect of over 50% in size; further: potency means the concentration at half of the fitted maximal effect
How it was run: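 Fluorescence read-out (CellTiter-Fluor) of viability in PXR-Luc HepG2 cells, multiplexed with the luciferase agonist read. Compounds in DMSO added after 5hr plating; 24hr total exposure at 37C, 5% CO2.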

[7] = Caspase-3/7 induction in HepG2 cells by small molecules, qHTS assay (AID 1346978); further: nearly all actives have a fitted effect of over 15% in size
How it was run: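 Wild-type HepG2 cells, 2,000/well, settled 5 hr at 37 C and 5% CO2, then compound-treated for 17 hr; caspase-3/7 activity read by luminescent Caspase-Glo 3/7 after 30 min at room temperature.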

[8] = Caspase-3/7 induction in CHO-K1 cells by small molecules, qHTS cell viability counter screen (AID 1346979); further: nearly all actives have a fitted effect of over 35% in size; further: potency means the concentration at half of the fitted maximal effect
How it was run: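 CHO-K1 wt, 1,500 cells/well; 5hr pre-incubation 37C/5% CO2; compound pin transfer (DMSO); 16hr exposure; CellTiter-Fluor added, 1hr, fluorescence read.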

[9] = Caspase-3/7 induction in CHO-K1 cells by small molecules, qHTS assay (AID 1346980); further: nearly all actives have a fitted effect of over 15% in size
How it was run: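 Wild-type CHO-K1 cells exposed to compounds for 17hr at 37 C, 5% CO2. Caspase-3/7 activity then measured by Caspase-Glo 3/7 luminescence after 30min at room temperature.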

[10] = Caspase-3/7 induction in HepG2 cells by small molecules, qHTS cell viability counter screen (AID 1346981); further: nearly all actives have a fitted effect of over 30% in size; further: potency means the concentration at half of the fitted maximal effect
How it was run: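 The parent HepG2 line is plated at 2,000 cells per well and rested 5 hr before compound pinning from DMSO stocks. Following a 16-hr treatment at 37 C, a fluorogenic live-cell substrate (CellTiter-Fluor) reports viability after 1 hr.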

[11] = target: Nuclear receptor subfamily 1 group I member 2 (Homo sapiens) (UniProt O75469); test: Human pregnane X receptor (PXR) small molecule agonists, qHTS assay (AID 1346982); further: nearly all actives have a fitted effect of over 35% in size; further: potency means the concentration at half of the fitted maximal effect
How it was run: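 After plating in 5% charcoal-stripped FBS and a 5 hr rest, PXR-Luc HepG2 cells received compounds in DMSO. Following 24 hr at 37 C, ONE-Glo was added and light output read.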

[12] = target: Acetylcholinesterase (Homo sapiens) (UniProt P22303); test: Acetylcholinesterase (AChE) small molecule antagonists: colormetric cell-based qHTS assay (AID 1347395; calls by dose curve; further: nearly all actives have a fitted effect of over 30% in size)
How it was run: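 SH-SY5Y cells; cpd 30 min 37 C; + DTNB/acetylthiocholine, 90 min 37 C; colorimetric thiocholine read; qHTS.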

[13] = qHTS assay to identify small molecule antagonists of the progesterone receptor (PR) signaling pathway - cell viability counter screen (AID 1346798); further: nearly all actives have a fitted effect of over 50% in size; further: potency means the concentration at half of the fitted maximal effect
How it was run: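 Luminescence readout (CellTiter-Glo, 30 min, RT) of viability in PR-UAS-bla HEK293T cells exposed to compound and R5020 agonist for 16 hr at 37C, 5% CO2; run in the same wells as the beta-lactamase reporter read.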

[14] = target: Thyrotropin-releasing hormone receptor (Homo sapiens) (UniProt P34981); test: qHTS assay to identify small molecule antagonists of the thyrotropin-releasing hormone receptor (TRHR) signaling pathway (AID 1346877; active means well fitted inhibition curve with a large enough effect in the repeat runs, not every such curve was filed as active; further: potency means the concentration at half of the fitted maximal effect)
How it was run: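 Human TRHR in HEK293 cells; inhibition of the intracellular calcium rise triggered by 1 nM TRH was followed by fluorescence over 3 min. Compounds were run at 15 concentrations, three replicates each.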

[15] = target: Thyrotropin-releasing hormone receptor (Homo sapiens) (UniProt P34981); test: qHTS assay to identify small molecule agonists of the thyrotropin-releasing hormone receptor (TRHR) signaling pathway (AID 1346891; calls by dose curve; further: potency means the concentration at half of the fitted maximal effect;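 on activation: HEK293 cells expressing TRHR with calcium dye readout; series mostly up to about 58 µM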)
How it was run: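 HEK293/TRHR cells, 1500 per well, 18 h 37 °C; Ca dye 2 h 37 °C; pin-tool compound addition (agonist mode); kinetic fluorescence 3 min, 1 s reads; 15 concentrations, triplicate.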

[16] = target: Nuclear receptor subfamily 1 group I member 2 (Rattus norvegicus) (UniProt Q9R1A7); test: Rat pregnane X receptor (rPXR) activation by small molecules, qHTS assay (AID 1346983); conditions: rPXR luciferase reporter cells, One-Glo luminescence, 24 h; max activation: stronger effect = higher value; further: nearly all actives have a fitted effect of over 20% in size
How it was run: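 Cell-based rPXR activation assay: rPXR cells, 2,000 per well, rested 5hr at 37 C, then exposed to compounds in DMSO for 24 hr at 37 C. Luciferase activity read by One-Glo luminescence after 30 min at room temperature.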

[17] = target: Nuclear receptor subfamily 1 group I member 2 (Homo sapiens) (UniProt O75469); test: CYP3A4 induction through human pregnane X receptor (PXR) by small molecules, qHTS assay (AID 1346984); further: nearly all actives have a fitted effect of over 40% in size
How it was run: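 Human PXR activation is tracked via CYP3A4 promoter-luciferase in DPX-2 (HepG2) cells. Compounds treat cells for 24hr at 37C, and luminescence is read after One-Glo.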

[18] = target: Nuclear receptor subfamily 1 group I member 2 (Homo sapiens) (UniProt O75469); test: Human pregnane X receptor (PXR) activation by small molecules, qHTS assay (AID 1346985); further: nearly all actives have a fitted effect of over 40% in size
How it was run: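 DPX-2 cells (HepG2 co-transfected with a PXR response element and a CYP3A4-promoter luciferase construct) were seeded at 2,000 per well, rested 5 hr at 37C, then exposed to DMSO-dissolved compounds for 24 hr. Activation was read as luciferase luminescence.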

[19] = qHTS assay to identify small molecule agonists of the progesterone receptor (PR) signaling pathway - cell viability counter screen (AID 1346799; calls by dose curve; further: nearly all actives have a fitted effect of over 45% in size; further: potency means the concentration at half of the fitted maximal effect)
How it was run: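 HEK293T PR-UAS-bla, 3,000 cells/well, 2% charcoal-stripped FBS; 6 h settle, compound 16 h at 37C/5% CO2; LiveBLAzer 2 h RT, then CellTiter-Glo 30 min RT, luminescence read.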

Chain of Progesterone receptor (Homo sapiens) (P06401 whole entry, looked up): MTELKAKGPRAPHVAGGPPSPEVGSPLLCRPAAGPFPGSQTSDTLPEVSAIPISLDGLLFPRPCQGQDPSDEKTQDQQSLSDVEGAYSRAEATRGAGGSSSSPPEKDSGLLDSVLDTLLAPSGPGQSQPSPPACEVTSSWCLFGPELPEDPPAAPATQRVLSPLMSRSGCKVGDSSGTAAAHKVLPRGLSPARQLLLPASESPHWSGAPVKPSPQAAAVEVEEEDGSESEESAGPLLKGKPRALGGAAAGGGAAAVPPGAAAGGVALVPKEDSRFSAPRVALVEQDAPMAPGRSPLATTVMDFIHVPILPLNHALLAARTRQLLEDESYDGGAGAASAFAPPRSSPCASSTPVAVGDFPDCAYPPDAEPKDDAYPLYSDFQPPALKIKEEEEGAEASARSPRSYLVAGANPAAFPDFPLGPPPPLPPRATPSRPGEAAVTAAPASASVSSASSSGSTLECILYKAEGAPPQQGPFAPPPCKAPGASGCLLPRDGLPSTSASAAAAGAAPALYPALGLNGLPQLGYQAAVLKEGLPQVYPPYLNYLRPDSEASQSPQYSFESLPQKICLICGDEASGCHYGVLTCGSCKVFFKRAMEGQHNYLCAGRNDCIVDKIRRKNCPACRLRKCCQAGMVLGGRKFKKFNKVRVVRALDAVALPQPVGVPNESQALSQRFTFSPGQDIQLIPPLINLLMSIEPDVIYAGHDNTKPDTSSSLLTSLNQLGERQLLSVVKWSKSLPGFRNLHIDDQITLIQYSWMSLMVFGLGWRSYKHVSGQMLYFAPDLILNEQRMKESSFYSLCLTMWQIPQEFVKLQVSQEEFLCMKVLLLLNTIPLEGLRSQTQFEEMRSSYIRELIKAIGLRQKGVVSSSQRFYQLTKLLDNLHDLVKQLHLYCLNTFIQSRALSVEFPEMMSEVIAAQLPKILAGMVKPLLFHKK
Chain of Acetylcholinesterase (Homo sapiens) (P22303 whole entry, looked up): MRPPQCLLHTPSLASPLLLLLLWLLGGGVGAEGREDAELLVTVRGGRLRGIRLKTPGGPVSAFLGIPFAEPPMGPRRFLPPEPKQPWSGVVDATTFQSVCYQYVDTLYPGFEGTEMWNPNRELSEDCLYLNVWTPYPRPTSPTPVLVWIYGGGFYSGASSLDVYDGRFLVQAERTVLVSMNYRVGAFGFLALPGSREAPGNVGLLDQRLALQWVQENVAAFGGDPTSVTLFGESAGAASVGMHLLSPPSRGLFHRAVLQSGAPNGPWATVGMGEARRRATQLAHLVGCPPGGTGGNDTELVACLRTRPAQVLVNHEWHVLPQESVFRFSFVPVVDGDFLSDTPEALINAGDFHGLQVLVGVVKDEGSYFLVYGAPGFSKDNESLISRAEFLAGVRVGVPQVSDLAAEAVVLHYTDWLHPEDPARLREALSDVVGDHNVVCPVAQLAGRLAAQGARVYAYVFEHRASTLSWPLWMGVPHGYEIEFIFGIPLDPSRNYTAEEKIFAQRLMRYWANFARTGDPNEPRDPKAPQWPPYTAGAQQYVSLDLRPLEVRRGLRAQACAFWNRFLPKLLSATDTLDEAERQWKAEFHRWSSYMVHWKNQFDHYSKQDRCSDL
Chain of Nuclear receptor subfamily 1 group I member 2 (Homo sapiens) (O75469 whole entry, looked up): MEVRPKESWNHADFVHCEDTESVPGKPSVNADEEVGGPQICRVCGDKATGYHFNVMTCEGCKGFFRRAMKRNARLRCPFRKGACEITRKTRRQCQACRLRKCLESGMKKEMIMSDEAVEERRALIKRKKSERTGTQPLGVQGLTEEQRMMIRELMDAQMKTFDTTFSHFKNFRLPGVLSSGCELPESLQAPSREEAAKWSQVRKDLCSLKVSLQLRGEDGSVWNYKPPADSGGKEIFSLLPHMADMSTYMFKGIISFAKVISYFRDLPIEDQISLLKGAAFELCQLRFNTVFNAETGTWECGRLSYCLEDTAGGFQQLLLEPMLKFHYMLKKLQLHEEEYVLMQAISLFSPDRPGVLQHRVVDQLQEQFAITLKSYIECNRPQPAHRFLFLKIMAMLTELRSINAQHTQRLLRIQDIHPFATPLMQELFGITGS
Chain of Thyrotropin-releasing hormone receptor (Homo sapiens) (P34981 whole entry, looked up): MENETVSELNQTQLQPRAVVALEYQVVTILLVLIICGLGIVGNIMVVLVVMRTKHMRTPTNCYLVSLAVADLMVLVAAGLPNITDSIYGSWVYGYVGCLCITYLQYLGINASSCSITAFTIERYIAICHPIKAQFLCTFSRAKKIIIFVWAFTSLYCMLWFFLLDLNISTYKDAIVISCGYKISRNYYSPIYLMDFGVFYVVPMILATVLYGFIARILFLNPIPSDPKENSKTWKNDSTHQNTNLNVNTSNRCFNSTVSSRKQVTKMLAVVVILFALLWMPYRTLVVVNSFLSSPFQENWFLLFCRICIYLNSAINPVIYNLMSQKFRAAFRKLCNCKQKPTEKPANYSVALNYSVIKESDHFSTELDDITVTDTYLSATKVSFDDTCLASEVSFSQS
Chain of Nuclear receptor subfamily 1 group I member 2 (Rattus norvegicus) (Q9R1A7 whole entry, looked up): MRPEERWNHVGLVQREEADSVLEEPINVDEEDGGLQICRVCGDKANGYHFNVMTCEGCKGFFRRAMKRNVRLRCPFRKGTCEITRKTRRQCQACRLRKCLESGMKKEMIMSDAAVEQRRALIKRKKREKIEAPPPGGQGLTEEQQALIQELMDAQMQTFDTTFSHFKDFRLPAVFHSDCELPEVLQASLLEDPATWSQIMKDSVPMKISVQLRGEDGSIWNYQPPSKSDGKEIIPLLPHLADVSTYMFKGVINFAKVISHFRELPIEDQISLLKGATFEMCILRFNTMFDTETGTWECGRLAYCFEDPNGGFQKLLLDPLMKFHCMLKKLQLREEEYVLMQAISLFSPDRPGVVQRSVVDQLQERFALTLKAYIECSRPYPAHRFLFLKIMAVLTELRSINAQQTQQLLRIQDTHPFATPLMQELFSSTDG

SMILES	Potency [1]	Potency [2]	Potency [3]	Potency [4]	outcome [5]	Potency [6]	Potency [7]	Potency [8]	Potency [9]	Potency [10]	Potency [11]	Potency [12]	Potency [13]	Potency [14]	Potency [15]	max activation [16]	Potency [17]	Potency [18]	Potency [19]
CCCN(CC)CC1COC2(CCC(C(C)(C)C)CC2)O1 (configuration not stated)	inactive	inactive	inactive	inactive	inactive	inactive	inactive	inactive	inactive	inactive	inactive	inactive							
S=C(SSC(=S)N1CCCCC1)N1CCCCC1	inactive	inactive	inactive	inactive	inactive		inactive	1.88 µM (active)	inactive		9.44 µM (active)	inactive	0.531 µM (active)						
CCCCCCCCCCCCCCCC[N+](C)(C)C	inactive	inactive		inactive and 54.9 µM (active)	inactive	61.1 µM (active)	inactive	26.3 µM (active) and 48.6 µM (active) and 29.8 µM (active)		68.6 µM (active)	inactive		29.8 µM (active)	inactive and 30.1 µM (active)	inactive and 27.5 µM (active)	-8.83% (inactive)	inactive	inactive	
OC(c1ccc(Cl)cc1)(c1ccc(Cl)cc1)C(Cl)(Cl)Cl	inactive	inactive	inactive	inactive	inactive	inactive	inactive			inactive	24.3 µM (active)	inactive							inactive
Cc1cc(C)cc(OP(=O)(Oc2cc(C)cc(C)c2)Oc2cc(C)cc(C)c2)c1	inactive	inactive	inactive	inactive	inactive	inactive	inactive	inactive	inactive	inactive	8.77 µM (active)	inactive	inactive						
CCCCCCCCCCCCCCCCCCn1cc[n+](C)c1	60.8 µM (active)	inactive	21.7 µM (active)	48.7 µM (active)		8.58 µM (active)	inactive	4.3 µM (active)		68.2 µM (active)	inactive			inactive	inactive				30.5 µM (active)
C[C@@H]1O[C@@H](O[C@@H]2C=C3CC[C@@H]4[C@H](CC[C@]5(C)[C@@H](c6ccc(=O)oc6)CC[C@]45O)[C@@]3(C)CC2)[C@H](O)[C@H](O)[C@H]1O	inactive	inactive					inactive		inactive		inactive	inactive	0.0133 µM (active)	inactive	inactive	-3.43% (inactive)		inactive	0.0168 µM (active)
Cn1[nH]nnc1=S	inactive	inactive	inactive	inactive	inactive	inactive	inactive	inactive	inactive	inactive	inactive	inactive		inactive	inactive				
Nc1ccc([N+](=O)[O-])cc1Cl	54.5 µM (active)	inactive	inactive	inactive	inactive		inactive	61.1 µM (active)	inactive		inactive	inactive	inactive						
CC(C)CCCCCCCOP(=O)(Oc1ccccc1)Oc1ccccc1	inactive	inactive	inactive	inactive	inactive	inactive	inactive		inactive	inactive	6.89 µM (active)	inactive		inactive	inactive				inactive
CCC(C)c1cc(C(C)(C)C)cc(-n2nc3ccccc3n2)c1O (configuration not stated)	inactive	inactive	inactive	inactive	inactive		inactive	inactive	inactive	inactive	inactive	inactive	inactive	inactive	inactive				
CC(=O)Nc1ccc2c(c1)Cc1ccccc1-2	inactive	inactive	inactive	inactive	inactive	inactive	inactive	inactive	inactive	inactive	24.7 µM (active)	inactive	inactive	inactive	inactive				
CCCN(CCC)CCc1c[nH]c2ccccc12	inactive	inactive	inactive	inactive	inactive		inactive	inactive	inactive	inactive	inactive	inactive		inactive	inactive				
CC1(C)C(/C=C(\Cl)C(F)(F)F)C1C(=O)OC(C#N)c1cccc(Oc2ccccc2)c1 (configuration not stated)	inactive	inactive		inactive	inactive		inactive	inactive		inactive	1.96 µM (active)	inactive	inactive	inactive	inactive				
O=C(Cl)c1ccc(Cl)cc1	inactive	inactive		inactive	inactive	inactive	inactive	inactive	inactive	inactive	inactive	inactive	inactive						inactive

Source: PubChem BioAssay (Tox21)
